In assay [1] the test system is Plasmodium falciparum Sir2 (PF13_0152, Sir2A). Kind of assay: Plasmodium falciparum Sir2A binding compounds – biochemical, small-molecule microarray, 635 nm fluorescence, primary screen (AID 1098).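 Note: score merges spot fluorescence intensity with its signal-to-noise ratio.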 As to conditions: fluorescence 635 nm, higher = more signal.
Assay [2] can be described thus: probe aDKK1 binding to arrayed compounds – biochemical, biotinylated probe, 635/667 nm fluorescence, primary screen (AID 1099).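 Note: score merges 667nm spot fluorescence with signal to noise across triplicate slides.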 The note with it: small-molecule microarray, higher = more signal.
Assay [3] in a line: probe aCHRDL2 binding to arrayed compounds – biochemical, biotinylated probe, 635/667 nm fluorescence, primary screen (AID 1100). As to conditions: small-molecule microarray, higher = more signal.
Assay [4] can be described thus: change in splice reporter luminescence, either direction, cell-based, HEK293, spliceosome inhibition project, primary screen (AID 1101).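 Note: HEK293 cells carrying a splicing-competent luciferase reporter gene; test concentration not given here.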 As to conditions: HEK293 splicing luciferase reporter, 24 h, higher = more signal, called active from +8 up or from −8 down.
Assay [5] concerns the target Fibroblast growth factor 10 (Homo sapiens) (UniProt O15520). In words: compounds binding fibroblast growth factor 10 – biochemical, small-molecule microarray, 635 nm fluorescence, primary screen (AID 1102). The note with it: FGF10 binding, fluorescence 635 nm, higher = more signal.
In assay [6] the test system is glycogen synthase kinase-3 (GSK3A per assay name; protocol says GSK3B). Kind of assay: compounds binding glycogen synthase kinase-3 – biochemical, small-molecule microarray, 635 nm fluorescence, GSK3A, primary screen (AID 1103). Note: the record names both GSK3A and GSK3B. The note with it: fluorescence 635 nm, higher = more signal.
The target of assay [7] is Epidermal growth factor receptor (Homo sapiens) (UniProt P00533). In words: compounds binding epidermal growth factor receptor – biochemical, small-molecule microarray, 635 nm fluorescence, primary screen (AID 1104).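 Note: score merges 667 nm emission intensity with spot signal to noise over triplicate slides.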 The note with it: EGFR binding, higher = more signal.
Assay [8] concerns the target Follistatin-related protein 3 (Homo sapiens) (UniProt O95633). In words: compounds binding follistatin-related protein 3 – biochemical, small-molecule microarray, 635 nm fluorescence, primary screen (AID 1105).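 Note: score merges emission near 667 nm and signal to noise per printed spot across three slides.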 The note with it: FSTL3 binding, higher = more signal.
The target of assay [9] is Dickkopf-related protein 1 (Homo sapiens) (UniProt O94907). In words: small molecules binding DKK1 protein – biochemical, small-molecule microarray, 635 nm fluorescence scan, primary screen (AID 1106).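 Note: score merges emission near 667 nm with signal to noise over three replicate slides.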 As to conditions: higher = more signal.
In assay [10] the test system is Inhibin beta A chain (activin A). In words: small molecules binding activin A – biochemical, small-molecule microarray, 635 nm fluorescence scan, primary screen (AID 1107).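 Note: mouse activin A protein probed at 4.33 µg/mL on printed slides; score merges bound-protein fluorescence near 667 nm with spot signal-to-noise.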 The note with it: INHBA, higher = more signal.
Assay [11] has as its system Human papillomavirus type 1a protein E7 (residues 44-93). Kind of assay: small molecules binding HPV E7 44-93 – biochemical, small-molecule microarray, residues 44-93, 635 nm fluorescence, primary screen (AID 1108).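 Note: E7 fragment applied at 1 µg/mL in TBST for 1 h at 4 C; score combines spot fluorescence with its signal to noise ratio.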 The note with it: fluorescence 635 nm, higher = more signal.
A short description of assay [12]: hepatitis C replication reporter changes, two-sided – Huh7 cells, luciferase reporter, HCV replication inhibitor project, primary screen (AID 1109).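 Note: huh7 hepatoma cells harbouring a luciferase neomycin HCV replicon reporter; luciferase luminescence as measure of HCV replicon replication; test concentration not given here.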 The note with it: Huh7 HCV replicon luciferase reporter, 48 h; higher = more signal.
For assay [13], the target named is Left-right determination factor 2 (Homo sapiens) (UniProt O00292). In words: small molecules binding LEFTY2 protein – biochemical, small-molecule microarray, 635 nm fluorescence scan, primary screen (AID 1110). As to conditions: higher = more signal.
Assay [14] concerns the target Calmodulin-1 (Homo sapiens) (UniProt P0DP23). Kind of assay: small molecules binding calmodulin-1 with EGTA – biochemical, small-molecule microarray, Cy5-labelled CALM1, profiling panel (AID 1111).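 Note: labelled calmodulin applied in Tris saline Tween buffer holding calcium plus EGTA and DTT.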 The note with it: Cy5-CALM1 binding fluorescence, higher = more signal.
Assay [15] shares this target. Kind of assay: small molecules binding Ca-loaded calmodulin-1 – biochemical, small-molecule microarray, Cy5-labelled CALM1, plus calcium, artefact control for SMM control-protein annotation, profiling panel (AID 1112).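 Note: score merges spot fluorescence with signal to noise from triplicate slides.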 As to conditions: Cy5-CALM1 binding fluorescence, higher = more signal.
Assay [16] in a line: probe aWnt5a binding to arrayed compounds – biochemical, biotinylated probe, 635/667 nm fluorescence, primary screen (AID 1113).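 Note: score merges 667 nm fluorescence intensity with signal-to-noise per printed feature.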 The note with it: small-molecule microarray, higher = more signal.
The nature of assay [17]: probe aShh binding to arrayed compounds – biochemical, biotinylated probe, 635/667 nm fluorescence, primary screen (AID 1114).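 Note: probe is biotin-labelled aShh protein from a stem cell growth factor screen; measures binding of labelled protein to compounds printed on the slide; score merges feature fluorescence at 667 nm with signal-to-noise.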 The note with it: small-molecule microarray, higher = more signal.
Assay [18] can be described thus: probe aNog binding to arrayed compounds – biochemical, biotinylated probe, 635/667 nm fluorescence, primary screen (AID 1115).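 Note: probe is biotinylated aNog protein used at 0.15 µg/mL for 1 h at 4 C; z-score combines 667 nm fluorescence of each spot with its signal to noise.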 As to conditions: small-molecule microarray, higher = more signal.
Assay [19] has as its target Torsin-1A-interacting protein 1 (Homo sapiens) (UniProt Q5JTV8). Kind of assay: compound microarray binding of lysate hLAP1 – cell lysate, small-molecule microarray, COS7 lysate, 635/667 nm fluorescence, primary screen (AID 1116). As to conditions: 635 nm fluorescence, higher = more signal.
The target of assay [20] is Alpha-bungarotoxin (Bungarus multicinctus) (UniProt P60615). In words: compounds binding labelled alpha-BTX control protein – biochemical, small-molecule microarray, Alexa647 label, 635/667 nm fluorescence, artefact control for SMM control protein annotation, profiling panel (AID 1117). As to conditions: alpha-BTX-A647 binding fluorescence, higher = more signal.

Molecules are shown by their SMILES. The source made the active and inactive calls.

The results in this text go back to PubChem BioAssay.

Sequence of Left-right determination factor 2 (Homo sapiens) (O00292 whole entry, looked up): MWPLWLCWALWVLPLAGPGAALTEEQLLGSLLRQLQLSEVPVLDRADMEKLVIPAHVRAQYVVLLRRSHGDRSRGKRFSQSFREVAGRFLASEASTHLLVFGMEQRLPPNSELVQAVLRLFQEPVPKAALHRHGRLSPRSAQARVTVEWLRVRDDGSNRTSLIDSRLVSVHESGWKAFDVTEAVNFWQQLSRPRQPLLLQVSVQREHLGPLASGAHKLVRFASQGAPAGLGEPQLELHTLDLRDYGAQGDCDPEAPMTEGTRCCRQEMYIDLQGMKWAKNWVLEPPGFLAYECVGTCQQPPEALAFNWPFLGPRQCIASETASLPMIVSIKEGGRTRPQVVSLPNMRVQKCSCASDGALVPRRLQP
Sequence of Dickkopf-related protein 1 (Homo sapiens) (O94907 whole entry, looked up): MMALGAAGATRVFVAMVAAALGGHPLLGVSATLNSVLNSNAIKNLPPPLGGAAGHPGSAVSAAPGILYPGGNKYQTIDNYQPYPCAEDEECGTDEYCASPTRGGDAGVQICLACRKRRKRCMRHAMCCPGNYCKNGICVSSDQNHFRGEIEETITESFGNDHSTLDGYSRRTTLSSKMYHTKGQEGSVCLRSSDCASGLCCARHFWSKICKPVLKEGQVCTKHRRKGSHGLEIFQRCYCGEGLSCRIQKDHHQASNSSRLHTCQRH
Sequence of Epidermal growth factor receptor (Homo sapiens) (P00533 whole entry, looked up): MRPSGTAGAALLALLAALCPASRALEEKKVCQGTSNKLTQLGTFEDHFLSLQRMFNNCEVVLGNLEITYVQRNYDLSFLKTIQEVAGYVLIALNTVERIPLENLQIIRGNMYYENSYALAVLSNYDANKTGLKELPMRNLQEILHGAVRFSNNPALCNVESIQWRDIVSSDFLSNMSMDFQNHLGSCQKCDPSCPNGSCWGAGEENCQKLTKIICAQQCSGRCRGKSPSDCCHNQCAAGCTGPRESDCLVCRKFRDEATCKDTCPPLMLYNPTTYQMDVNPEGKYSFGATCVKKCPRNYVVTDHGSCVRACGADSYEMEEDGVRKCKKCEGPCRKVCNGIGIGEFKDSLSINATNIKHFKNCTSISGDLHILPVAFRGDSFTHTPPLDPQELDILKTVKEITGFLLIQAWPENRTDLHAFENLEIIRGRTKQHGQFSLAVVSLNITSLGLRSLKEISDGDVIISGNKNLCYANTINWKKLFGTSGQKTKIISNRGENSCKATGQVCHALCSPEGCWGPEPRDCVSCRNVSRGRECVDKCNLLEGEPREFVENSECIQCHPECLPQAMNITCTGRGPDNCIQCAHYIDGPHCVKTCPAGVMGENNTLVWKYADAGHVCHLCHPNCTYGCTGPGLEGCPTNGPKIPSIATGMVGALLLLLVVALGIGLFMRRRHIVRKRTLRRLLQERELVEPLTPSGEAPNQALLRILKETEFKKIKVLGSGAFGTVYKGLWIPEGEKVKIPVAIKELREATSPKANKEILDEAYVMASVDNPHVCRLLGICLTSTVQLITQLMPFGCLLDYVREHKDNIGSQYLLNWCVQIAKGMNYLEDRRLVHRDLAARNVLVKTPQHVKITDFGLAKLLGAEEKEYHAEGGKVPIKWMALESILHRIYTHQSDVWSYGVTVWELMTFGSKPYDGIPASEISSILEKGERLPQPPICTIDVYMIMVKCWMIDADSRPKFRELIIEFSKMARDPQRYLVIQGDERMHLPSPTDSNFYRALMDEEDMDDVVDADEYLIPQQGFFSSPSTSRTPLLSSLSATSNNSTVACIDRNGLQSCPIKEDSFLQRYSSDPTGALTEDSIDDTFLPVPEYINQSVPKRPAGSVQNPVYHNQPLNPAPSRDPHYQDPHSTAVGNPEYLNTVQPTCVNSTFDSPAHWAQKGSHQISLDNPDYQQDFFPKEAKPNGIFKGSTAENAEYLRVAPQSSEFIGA
Sequence of Follistatin-related protein 3 (Homo sapiens) (O95633 whole entry, looked up): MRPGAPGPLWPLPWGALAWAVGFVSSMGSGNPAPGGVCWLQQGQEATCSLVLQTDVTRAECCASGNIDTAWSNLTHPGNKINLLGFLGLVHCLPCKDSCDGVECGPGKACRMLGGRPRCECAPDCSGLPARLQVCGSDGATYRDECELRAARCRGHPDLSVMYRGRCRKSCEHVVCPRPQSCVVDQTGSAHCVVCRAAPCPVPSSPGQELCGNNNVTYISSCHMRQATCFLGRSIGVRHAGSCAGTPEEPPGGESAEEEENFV
Sequence of Torsin-1A-interacting protein 1 (Homo sapiens) (Q5JTV8 whole entry, looked up): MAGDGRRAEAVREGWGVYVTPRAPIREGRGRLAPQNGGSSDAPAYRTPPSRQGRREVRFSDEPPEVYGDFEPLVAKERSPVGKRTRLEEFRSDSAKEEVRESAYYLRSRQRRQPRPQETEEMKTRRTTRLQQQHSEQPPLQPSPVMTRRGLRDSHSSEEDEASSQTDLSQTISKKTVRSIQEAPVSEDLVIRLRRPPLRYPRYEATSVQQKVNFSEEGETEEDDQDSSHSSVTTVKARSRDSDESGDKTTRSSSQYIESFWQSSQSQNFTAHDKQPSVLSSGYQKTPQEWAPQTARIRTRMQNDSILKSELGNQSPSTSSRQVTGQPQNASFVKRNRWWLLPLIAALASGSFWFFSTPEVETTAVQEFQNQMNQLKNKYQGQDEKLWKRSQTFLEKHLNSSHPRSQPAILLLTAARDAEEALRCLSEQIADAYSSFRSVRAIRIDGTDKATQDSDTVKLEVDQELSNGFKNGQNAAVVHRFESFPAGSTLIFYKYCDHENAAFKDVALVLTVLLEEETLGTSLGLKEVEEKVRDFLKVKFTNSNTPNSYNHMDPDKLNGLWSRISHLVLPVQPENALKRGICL
Sequence of Alpha-bungarotoxin (Bungarus multicinctus) (P60615 whole entry, looked up): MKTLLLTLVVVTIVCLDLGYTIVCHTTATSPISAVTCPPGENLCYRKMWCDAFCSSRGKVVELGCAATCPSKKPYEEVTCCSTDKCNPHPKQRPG
Sequence of Fibroblast growth factor 10 (Homo sapiens) (O15520 whole entry, looked up): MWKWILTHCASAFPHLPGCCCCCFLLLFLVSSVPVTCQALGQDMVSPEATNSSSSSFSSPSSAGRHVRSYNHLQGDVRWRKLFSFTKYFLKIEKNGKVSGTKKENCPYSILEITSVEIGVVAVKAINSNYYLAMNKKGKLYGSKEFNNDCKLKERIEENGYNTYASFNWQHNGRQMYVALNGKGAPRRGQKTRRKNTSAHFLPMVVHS

With `COc1ccc(NN2C(C(O)c3ccc(F)cc3)C=CC3C(=O)N(C4CCCCC4)C(=O)C32)cc1` (stereo not given), the composite z-score in [1] stood at 0.565; in assay [2] it was 0.959; in assay [3] it was 0.763; in assay [5] it was 0.995; in assay [6], 0.928; in assay [7] it was 0.801. Besides, the composite z-score amounted to 1.01 in assay [8]; 0.129 in [9]; 1.24 in assay [10]; 1.44 in [11]; 0.14 in assay [13]; 1.08 in assay [14]. For the same compound, the composite z-score in assay [15] was determined as 0.722; in assay [16] it was 0.0919; in [17], 0.108; in assay [18] it was 1.03; in [19], 0.297; in assay [20] it was 1.37. In addition, the figures for the z-score in [4] and in assay [12] were -0.794 (inactive) and -0.502, respectively.
In the case of `Cc1ccc(S[C@]2(C(=O)NC3CC3)CC(=O)N(C3Cc4ccccc4C3)[C@@H]2c2ccc(CO)cc2I)cc1`, the composite z-score in assay [1] was 0.911; in [2] it was 0.379; in assay [3], 0.524; in assay [5], -0.745; in [6] it was -0.641; in [7], -1.62. The composite z-score in [8] was -1.11; in assay [9] it was -0.826; in [10], 0.771; in assay [11] it was 0.451; in assay [13], -1.05; in assay [14], 2.09. Further, the composite z-score was -0.628 in assay [15]; -0.0758 in [16]; -0.375 in [17]; 0.144 in [18]; -0.623 in assay [19]; -0.0871 in assay [20]. Besides, the figures for the z-score in assay [4] and in assay [12] were -1.38 (inactive) and -2.14, respectively.
As to `CCOC(=O)C=C1C[C@@H](c2cccc([N+](=O)[O-])c2)O[C@@H](c2cccc([N+](=O)[O-])c2)O1`, the composite z-score in assay [1] was 0.765; in [2], 1.15; in assay [3], 0.895; in assay [5] it was 0.567; in assay [6], 1.27; in assay [7], 0.46. For the same compound, the composite z-score stood at 0.747 in assay [8]; 0.514 in [9]; 0.594 in assay [10]; 0.478 in [11]; 0.584 in [13]; 1.68 in assay [14]. Also, the composite z-score in assay [15] was 0.966; in [16], 0.0289; in assay [17], 0.317; in assay [18], 1.64; in [19], 0.785; in [20], 1.05. Besides, the z-score in assay [4] was 0.435 (inactive); in assay [12] it was -1.96.
With `C=C(C)C1CN([C@H](CO)c2ccccc2)C(=O)/C1=C\c1ccccc1` (stereo not given in full), the composite z-score in assay [1] was 0.719; in assay [2] it was -0.316; in [3] it was -0.492; in assay [5], 0.716; in [6], 0.22; in assay [7] it was 0.0508. For the same compound, the composite z-score in [8] was 0.276; in assay [9], 0.48; in assay [10] it was 1.29; in assay [11] it was -0.165; in assay [13] it was 0.241; in assay [14] it was -0.565. For the same compound, the composite z-score in assay [15] is -0.754; in [16] it was -0.144; in [17], -0.289; in assay [18] it was 0.172; in [19], 0.189; in assay [20] it was -0.173. The z-score in assay [4] is -0.921 (inactive); in assay [12] it was -1.56.
`C=CC[C@]1(C(=O)NCC(O)CO)N=C(c2ccc(OCCCO)cc2)O[C@H]1c1ccccc1CN=[N+]=[N-]` (stereo not given in full): the composite z-score in [1] was -0.285; in [2] it was 0.783; in [3], 1.18; in assay [5], 0.722; in [6], 0.7; in assay [7], -2.08. The composite z-score was -1.17 in assay [8]; -0.471 in assay [9]; 0.274 in [10]; 0.551 in assay [11]; -0.696 in assay [13]; 1.34 in assay [14]. The composite z-score is 0.262 in [15]; 0.0181 in assay [16]; -0.0146 in assay [17]; -0.516 in assay [18]; 3.34 in assay [19]; 0.138 in [20]. The z-score in assay [4] was 0.704 (inactive); in assay [12] it was -1.06.
